Data reported in PubChem BioAssay (EPA / NIEHS).
Values joined by “and” are separate entries in the source; they are usually repeats but may differ in a detail not shown here. Identical values can stand only once. Results filed as inconclusive are left out. More than one record can exist for a structure, and the calls need not agree. Active and inactive are the calls of the source. How the source made its calls, unless noted: active means hit-call score of the fitted dose curve at least 0.9, where 1 is the maximum; inactive means score below 0.9.

How the values were obtained:
[1] = read-out: Monocyte Chemoattractant Protein-1 (MCP1), CCL2 (gene 6347); assay: BSK_SAg_MCP1: BioMAP Diversity Plus: SAg Assay for Monocyte Chemoattractant Protein-1 (MCP1) Biomarker Activity (AID 2283090); conditions: primary human HUVEC with PBMC; actives raise or lower the signal
Outline: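 Values derive from bidirectional fitting of ELISA-measured MCP1 against DMSO controls. Readings were taken 24 h after dosing human vascular endothelial cells co-cultured with peripheral blood mononuclear cells under superantigen stimulation.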

[2] = read-out: E-selectin (Homo sapiens) (UniProt P16581); assay: BSK_SAg_Eselectin: BioMAP Diversity Plus: SAg Assay for Eselectin Biomarker Activity (AID 2283091); conditions: primary human HUVEC with PBMC; actives raise or lower the signal
Outline: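 Primary human endothelial cells and peripheral blood mononuclear cells were co-cultured and exposed to chemical for 24 hours. E-selectin levels were then quantified by ELISA, with bidirectional curve fitting normalised to DMSO controls.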

[3] = read-out: Monokine induced gamma interferon (MIG), CXCL9 (gene 4283); assay: BSK_SAg_MIG: BioMAP Diversity Plus: SAg Assay for Monokine induced gamma interferon (MIG) Biomarker Activity (AID 2283092); conditions: primary human HUVEC with PBMC; actives raise or lower the signal
Outline: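 Endothelial cells and PBMC were co-cultured, exposed to test chemicals, and sampled 24 h later. MIG was measured by ELISA, and responses were fitted in both directions relative to DMSO.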

[4] = BSK_SAg_PBMCCytotoxicity: PBMC Cytotoxicity Assessment in the BioMAP Diversity Plus: SAg Assay (AID 2283093); conditions: primary human HUVEC with PBMC;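 further: PBMC viability measured as Alamar Blue reduction fluorescence at 546/580 nm; fitted both ways against DMSO so a hit may be loss or gain of signal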;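 on AC50: PBMC superantigen activated with SEB plus TSST-1 one hour after compound addition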
Outline: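 Alamar Blue reduction (6 h, 546/580 nm) reports PBMC cytotoxicity after 90 h superantigen activation (SEB, TSST-1; 20 ng/mL final each) with 1 h compound pre-treatment. Gain or loss of signal fitted versus DMSO.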

[5] = read-out: Interleukin-8 (IL8), CXCL8 (gene 3576); assay: BSK_SAg_IL8: BioMAP Diversity Plus: SAg Assay for Interleukin-8 (IL8) Biomarker Activity (AID 2283094); conditions: primary human HUVEC with PBMC; actives raise or lower the signal
Outline: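 Primary human endothelial cells with PBMC, exposed 24 h; IL-8 determined by ELISA, analysed bidirectionally relative to DMSO.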

[6] = BSK_SAg_Proliferation: Cell Proliferation Assessment in the BioMAP Diversity Plus: SAg Assay (AID 2283095); conditions: primary human HUVEC with PBMC;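 further: relative cell number as total protein by SRB absorbance in sub-confluent culture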
Outline: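 A human primary co-culture of umbilical vein endothelium and blood mononuclear cells receives compound; relative cell number is quantified at 96 h by SRB staining and 560 nm absorbance, with DMSO-referenced bidirectional curve fitting.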

[7] = BSK_SAg_SRB: Viability Assessment in the BioMAP Diversity Plus: SAg Assay (AID 2283096); conditions: primary human HUVEC with PBMC;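 further: cells read one day after compound addition; hits may be either gain or loss of signal compared with DMSO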
Outline: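 This overt-cytotoxicity endpoint quantifies protein in human endothelial/PBMC co-cultures at 24 h using SRB absorbance (560 nm) after trichloroacetic acid fixation. Values reflect signal change from the DMSO negative control, fitted bidirectionally.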

[8] = target: human CYP1A1, CYP1A1 (gene 1543) (UniProt P04798); assay: NVS_ADME_hCYP1A1: NovaScreen (NVS) CYP450-related Enzyme Activity (ADME) Assay for human CYP1A1 (AID 2283100; active means hit-call score of the fitted dose curve at least 0.9, where 1 is the maximum)
human CYP1A1, CYP1A1 (gene 1543), sequence (P04798 whole entry, looked up): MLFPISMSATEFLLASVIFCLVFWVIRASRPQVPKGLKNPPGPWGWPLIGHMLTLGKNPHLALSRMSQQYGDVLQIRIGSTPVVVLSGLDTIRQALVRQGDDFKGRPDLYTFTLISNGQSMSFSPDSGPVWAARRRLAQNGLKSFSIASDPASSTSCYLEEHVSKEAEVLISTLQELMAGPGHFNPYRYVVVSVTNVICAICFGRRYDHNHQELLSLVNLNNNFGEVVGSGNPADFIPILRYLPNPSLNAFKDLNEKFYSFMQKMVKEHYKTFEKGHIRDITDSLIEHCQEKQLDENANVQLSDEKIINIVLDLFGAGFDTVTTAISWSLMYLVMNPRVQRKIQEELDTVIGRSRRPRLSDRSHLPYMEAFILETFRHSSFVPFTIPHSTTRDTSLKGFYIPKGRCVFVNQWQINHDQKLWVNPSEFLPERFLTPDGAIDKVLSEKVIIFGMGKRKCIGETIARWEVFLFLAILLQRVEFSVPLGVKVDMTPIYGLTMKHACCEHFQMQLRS
Outline: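 Compounds first went through duplicate single-concentration testing at 10 uM against purified CYP1A1. Those passing a threshold such as 30% inhibition entered singleton dose-response, highest concentration 20 uM. Signal was fluorescence measured after 1 hour.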

[9] = target: human CYP19A1, CYP19A1 (gene 1588) (UniProt P11511); assay: NVS_ADME_hCYP19A1: NovaScreen (NVS) CYP450-related Enzyme Activity (ADME) Assay for human CYP19A1 (AID 2283098; active means hit-call score of the fitted dose curve at least 0.9, where 1 is the maximum;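 on AC50: potency for inhibitors seen as loss of fluorescent enzyme signal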)
human CYP19A1, CYP19A1 (gene 1588), sequence (P11511 whole entry, looked up): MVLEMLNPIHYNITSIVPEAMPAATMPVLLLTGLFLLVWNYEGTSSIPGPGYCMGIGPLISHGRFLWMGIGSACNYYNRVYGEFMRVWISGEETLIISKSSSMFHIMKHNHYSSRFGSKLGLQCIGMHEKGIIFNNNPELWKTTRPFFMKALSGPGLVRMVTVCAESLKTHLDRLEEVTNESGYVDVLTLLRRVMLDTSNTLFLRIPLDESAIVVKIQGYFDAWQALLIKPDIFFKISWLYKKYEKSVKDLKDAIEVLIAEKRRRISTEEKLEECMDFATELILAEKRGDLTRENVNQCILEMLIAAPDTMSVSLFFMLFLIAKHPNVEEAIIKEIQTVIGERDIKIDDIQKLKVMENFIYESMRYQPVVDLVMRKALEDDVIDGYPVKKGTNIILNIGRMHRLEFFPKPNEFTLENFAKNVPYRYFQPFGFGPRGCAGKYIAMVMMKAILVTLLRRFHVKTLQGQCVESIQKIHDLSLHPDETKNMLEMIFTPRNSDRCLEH
Outline: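 Compounds were first screened at 10 uM in duplicate against purified enzyme, with a fluorogenic substrate and fluorescence intensity detection after 0.5 h. Inhibition appears as reduced signal against acetonitrile control.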

[10] = target: human CYP2A6, CYP2A6 (gene 1548) (UniProt P11509); assay: NVS_ADME_hCYP2A6: NovaScreen (NVS) CYP450-related Enzyme Activity (ADME) Assay for human CYP2A6 (AID 2283099; active means hit-call score of the fitted dose curve at least 0.9, where 1 is the maximum)
human CYP2A6, CYP2A6 (gene 1548), sequence (P11509 whole entry, looked up): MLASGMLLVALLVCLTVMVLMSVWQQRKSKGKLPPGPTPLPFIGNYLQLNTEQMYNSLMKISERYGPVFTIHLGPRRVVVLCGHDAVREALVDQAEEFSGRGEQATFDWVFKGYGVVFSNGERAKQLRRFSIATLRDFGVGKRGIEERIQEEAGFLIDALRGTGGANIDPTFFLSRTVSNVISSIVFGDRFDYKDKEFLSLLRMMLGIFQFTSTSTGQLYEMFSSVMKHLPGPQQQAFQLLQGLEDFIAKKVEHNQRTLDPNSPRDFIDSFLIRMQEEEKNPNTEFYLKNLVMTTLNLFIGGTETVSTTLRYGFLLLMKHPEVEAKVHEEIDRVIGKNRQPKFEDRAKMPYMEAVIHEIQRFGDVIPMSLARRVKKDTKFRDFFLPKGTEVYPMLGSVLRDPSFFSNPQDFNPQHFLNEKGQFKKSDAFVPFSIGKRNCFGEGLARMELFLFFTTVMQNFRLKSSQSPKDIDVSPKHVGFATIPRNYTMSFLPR
Outline: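 Recombinant human CYP2A6 from insect cells was incubated with chemical for 0.5 h and activity read by fluorescence. Single-concentration duplicates at 10 uM preceded concentration-response testing to 20 uM, with activity referenced to acetonitrile.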

Measured: AC50

E-selectin (Homo sapiens), sequence (P16581 whole entry, looked up): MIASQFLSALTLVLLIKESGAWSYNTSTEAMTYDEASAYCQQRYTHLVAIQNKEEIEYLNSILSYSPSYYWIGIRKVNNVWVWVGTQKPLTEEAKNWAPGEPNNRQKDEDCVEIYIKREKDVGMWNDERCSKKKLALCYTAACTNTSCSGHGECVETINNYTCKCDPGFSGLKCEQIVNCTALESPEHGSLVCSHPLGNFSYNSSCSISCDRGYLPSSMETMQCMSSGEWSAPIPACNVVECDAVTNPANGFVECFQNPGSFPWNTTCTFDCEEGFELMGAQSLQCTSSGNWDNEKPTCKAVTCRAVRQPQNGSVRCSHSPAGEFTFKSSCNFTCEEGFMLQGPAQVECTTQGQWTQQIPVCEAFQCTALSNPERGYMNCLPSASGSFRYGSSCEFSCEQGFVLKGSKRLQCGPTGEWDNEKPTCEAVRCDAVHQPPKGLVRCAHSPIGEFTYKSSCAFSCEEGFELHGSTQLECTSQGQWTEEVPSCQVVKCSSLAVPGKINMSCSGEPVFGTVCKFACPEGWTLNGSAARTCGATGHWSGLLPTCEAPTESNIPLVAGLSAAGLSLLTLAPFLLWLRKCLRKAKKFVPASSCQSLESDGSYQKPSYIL

c1ccc2[nH]c(-c3cscn3)nc2c1
active: [8] 4.65 µM
not listed: [9] | [10]
inactive: all other assays above

CC(=O)S[C@@H]1CC2=CC(=O)CC[C@]2(C)[C@H]2CC[C@@]3(C)[C@@H](CC[C@@]34CCC(=O)O4)[C@H]12
active: [1] 17.2 µM | [2] 14.9 µM | [3] 25.7 µM | [4] 13.3 µM | [5] 11.1 µM | [6] 13.7 µM | [7] 22.7 µM | [9] 8.3 µM
inactive: [9]

C=CCOC(Cn1ccnc1)c1ccc(Cl)cc1Cl (stereo not given)
inactive: [1] | [3] | [7]
active: [2] 32.9 µM | [4] 13.9 µM | [5] 37.1 µM | [6] 31.9 µM | [9] 0.628 µM | [10] 2.52 µM | [8] 1.55 µM

CCCN(CCC)C(=O)SCC
inactive: [1] | [2] | [3] | [4] | [5] | [6] | [7] | [9]
active: [9] 0.652 µM

Oc1ccc(C(c2ccc(O)cc2)C(Cl)(Cl)Cl)cc1
inactive: [9]
active: [2] 10.6 µM | [3] 38.9 µM | [4] 20 µM | [5] 14.2 µM | [6] 24.1 µM | [7] 32.3 µM | [8] 10 µM

CSC(=O)c1cccc2nnsc12
active: [10] 1.22 µM
not listed: [8] | [9]
inactive: all other assays above

S=C([S-])NCCNC(=S)[S-].[Mn+2]
active: [1] 30.3 µM | [4] 25.5 µM | [5] 30 µM | [6] 8.4 µM | [9] 1.11 µM
inactive: [3] | [7] | [10]

O=C(c1ccccc1)C1CCCCC1
not listed: [8] | [10]
inactive: all other assays above

CCNc1nc(N)nc(Cl)n1
not listed: [8] | [9] | [10]
inactive: all other assays above

COC(=O)CSc1cc(N=c2sc(=O)n3n2CCCC3)c(F)cc1Cl
not listed: [10]
inactive: all other assays above

CCCCOCCOCCOCc1cc2c(cc1CCC)OCO2
active: [4] 15.9 µM | [8] 5.97 µM
not listed: [10]
inactive: all other assays above

COC(=O)c1ccccc1C(=O)O
active: [2] 5.96 µM | [9] 3.5 µM
not listed: [10]
inactive: all other assays above

CCCCC(CC)CN1C(=O)C2C3C=CC(C3)C2C1=O (stereo not given)
active: [4] 15.3 µM | [6] 32.7 µM | [7] 20 µM
not listed: [8] | [10]
inactive: all other assays above

N[C@@H](Cc1cc(I)c(Oc2ccc(O)c(I)c2)c(I)c1)C(=O)O
not listed: [8] | [9] | [10]
inactive: all other assays above

CCOC(=O)COc1cc(-n2ncc(C(F)(F)F)c(C)c2=O)c(F)cc1Cl
not listed: [8] | [9] | [10]
inactive: all other assays above

O=C(c1ccc(O)cc1O)c1ccc(O)cc1O
active: [6] 20 µM | [9] 5.78 µM and 5.75 µM and 7.34 µM
not listed: [8] | [10]
inactive: all other assays above

O=C(Nc1ccc([N+](=O)[O-])cc1Cl)c1cc(Cl)ccc1O
active: [1] 0.148 µM | [2] 0.148 µM | [3] 0.289 µM | [4] 1.78 µM | [5] 0.493 µM | [6] 0.148 µM | [7] 0.65 µM

CCN(Cc1c(F)cccc1Cl)c1c([N+](=O)[O-])cc(C(F)(F)F)cc1[N+](=O)[O-]
active: [4] 8.35 µM | [5] 8.25 µM | [6] 20 µM | [7] 11.4 µM
inactive: [1] | [2] | [3]

CCCOC(=O)c1ccc(C(=O)OCCC)nc1
not listed: [8] | [10]
inactive: all other assays above

CCCCCCC(C)OC(=O)COc1nc(F)c(Cl)c(N)c1Cl (stereo not given)
active: [1] 29.8 µM | [2] 33 µM | [3] 38.5 µM | [4] 12.3 µM | [5] 29.1 µM | [6] 9.53 µM | [7] 34.9 µM

C[C@]12C[C@H](O)[C@H]3[C@@H](CCC4=CC(=O)CC[C@@]43C)[C@@H]1CC[C@@H]2C(=O)CO
not listed: [8] | [10]
inactive: all other assays above

CC(=O)[C@H]1CC[C@H]2[C@@H]3CCC4=CC(=O)CC[C@]4(C)[C@H]3CC[C@]12C
active: [2] 1.01 µM | [4] 9.94 µM | [6] 28.8 µM | [7] 4.21 µM
inactive: [1] | [3] | [5] | [9]

OB(O)O
not listed: [8] | [9] | [10]
inactive: all other assays above

N#CSCSc1nc2ccccc2s1
active: [1] 7.7 µM and 10.5 µM | [2] 5.69 µM and 8.52 µM | [3] 11.6 µM and 9.68 µM | [4] 909 nM and 2.23 µM | [5] 5.44 µM and 10.9 µM | [6] 783 nM and 1.76 µM | [7] 18.2 µM and 10.5 µM | [10] 3.06 µM

CCOC(=O)C(C)Oc1ccc(Oc2nc3ccc(Cl)cc3o2)cc1 (stereo not given)
active: [1] 20 µM | [2] 20 µM | [6] 32 µM
inactive: [3] | [4] | [5] | [7]

CC(C)CCCCCCc1ccc(O)cc1
active: [1] 6.52 µM | [2] 9.34 µM | [3] 9.25 µM | [4] 6.38 µM | [5] 6.55 µM | [6] 5.59 µM | [7] 13.1 µM | [8] 10.7 µM

CCC(O)=C1C(=O)CC(C(=O)O)CC1=O (stereo not given)
not listed: [8] | [9] | [10]
inactive: all other assays above

O=C(O)c1ccccc1
not listed: [8] | [9]
inactive: all other assays above

C#CCOC(=O)[C@@H](C)Oc1ccc(Oc2ncc(Cl)cc2F)cc1
active: [8] 2.24 µM
not listed: [9] | [10]
inactive: all other assays above
